Rows were chosen to be rich in hits. Some 10% of all compounds tested hit in one or more screens of this group.
JMJD2A Tudor inh – qHTS Assay for Inhibitors of JMJD2A-Tudor Domain. Lysine-specific demethylase 4A (Homo sapiens), O75164. AlphaScreen JMJD2A-Tudor / H3K4me3 peptide binding. Potency, µM (titrated, usually from 114 µM), for the others: at the highest dose activity change, negative = inhibition, usual class: inhibitors. 390,000 compounds, 4.4% hits; further: on the % scale 0 is the no-effect control and ±100 the full control effect; nearly all actives have a fitted effect of over 50% in size
G9a block – qHTS Assay for Inhibitors of Histone Lysine Methyltransferase G9a. Histone-lysine N-methyltransferase EHMT2 (Homo sapiens), Q96KQ7. G9a H3K9 monomethylation, AlphaScreen, 2 h. Potency, µM (top dose mostly 102 µM), without a hit: top-dose activity, negative = inhibition, actives largely listed as inhibitors. 350,000 compounds, 8.8% hits. AID 504332, 2011; further: on the % scale 0 is the no-effect control and ±100 the full control effect; nearly all actives have a fitted effect of over 75% in size
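G9a (20 nM) preincubated 15 min RT with compounds, then 500 nM biotinylated H3K9 peptide and 20 uM SAM added; 2 h RT reaction. Monomethyl-H3K9 product detected by AlphaScreen with anti-H3K9me1 antibody, streptavidin donor and anti-rabbit IgG acceptor beads.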
GLS inh – qHTS for Inhibitors of Glutaminase (GLS); Glutaminase kidney isoform, mitochondrial (Homo sapiens), O94925; GLS enzymatic activity, qHTS titration; Potency, µM (highest dose often 45.5 µM), inactives show top-dose activity change, negative = inhibition, actives largely listed as inhibitors; 410,000 compounds, 0.21% hits; AID 624170, 2012; further: on the % scale 0 is the no-effect control and ±100 the full control effect
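Assay buffer: 45 mM KH2PO4 pH 8.2, 0.02% Tween-20. hKGA acts on L-glutamine (1 mM solution added); product glutamate is reported by an oxidase/peroxidase Amplex Red coupling, with fluorescence taken at baseline and 30 min.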
L3MBTL1 block – qHTS Assay for the Inhibitors of L3MBTL1 | 230,000 compounds, 0.66% hits | AID 485360, 2010 | Lethal(3)malignant brain tumor-like protein 1 (Homo sapiens), Q9Y468 | Potency, µM (top dose mostly 57.1 µM), inactives show top-dose activity, negative = inhibition, actives largely listed as inhibitors | AlphaScreen L3MBTL1–H3K9me1 peptide binding; further: on the % scale 0 is the no-effect control and ±100 the full control effect; nearly all actives have a fitted effect of over 60% in size
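L3MBTL1 50 nM + b-AHA-H3(1-15)K9me1 75 nM, 30 min RT; compound added, 30 min RT; streptavidin donor/Ni-chelate acceptor beads 10 ug/mL each final, 30 min RT dark; AlphaScreen read.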
BAZ2B inh – qHTS Assay for Inhibitors of BAZ2B. Potency, µM (titrated, usually from 114 µM), for inactives: at the top dose activity change, negative = inhibition, most hits filed as inhibitors. 360,000 compounds, 4.4% hits. AlphaScreen BAZ2B-H3K14Ac peptide displacement. Bromodomain adjacent to zinc finger domain protein 2B (Homo sapiens), Q9UIF8; further: on the % scale 0 is the no-effect control and ±100 the full control effect; nearly all actives have a fitted effect of over 60% in size
Target sequence (Q9UIF8 whole entry, looked up, the tested form may be a part): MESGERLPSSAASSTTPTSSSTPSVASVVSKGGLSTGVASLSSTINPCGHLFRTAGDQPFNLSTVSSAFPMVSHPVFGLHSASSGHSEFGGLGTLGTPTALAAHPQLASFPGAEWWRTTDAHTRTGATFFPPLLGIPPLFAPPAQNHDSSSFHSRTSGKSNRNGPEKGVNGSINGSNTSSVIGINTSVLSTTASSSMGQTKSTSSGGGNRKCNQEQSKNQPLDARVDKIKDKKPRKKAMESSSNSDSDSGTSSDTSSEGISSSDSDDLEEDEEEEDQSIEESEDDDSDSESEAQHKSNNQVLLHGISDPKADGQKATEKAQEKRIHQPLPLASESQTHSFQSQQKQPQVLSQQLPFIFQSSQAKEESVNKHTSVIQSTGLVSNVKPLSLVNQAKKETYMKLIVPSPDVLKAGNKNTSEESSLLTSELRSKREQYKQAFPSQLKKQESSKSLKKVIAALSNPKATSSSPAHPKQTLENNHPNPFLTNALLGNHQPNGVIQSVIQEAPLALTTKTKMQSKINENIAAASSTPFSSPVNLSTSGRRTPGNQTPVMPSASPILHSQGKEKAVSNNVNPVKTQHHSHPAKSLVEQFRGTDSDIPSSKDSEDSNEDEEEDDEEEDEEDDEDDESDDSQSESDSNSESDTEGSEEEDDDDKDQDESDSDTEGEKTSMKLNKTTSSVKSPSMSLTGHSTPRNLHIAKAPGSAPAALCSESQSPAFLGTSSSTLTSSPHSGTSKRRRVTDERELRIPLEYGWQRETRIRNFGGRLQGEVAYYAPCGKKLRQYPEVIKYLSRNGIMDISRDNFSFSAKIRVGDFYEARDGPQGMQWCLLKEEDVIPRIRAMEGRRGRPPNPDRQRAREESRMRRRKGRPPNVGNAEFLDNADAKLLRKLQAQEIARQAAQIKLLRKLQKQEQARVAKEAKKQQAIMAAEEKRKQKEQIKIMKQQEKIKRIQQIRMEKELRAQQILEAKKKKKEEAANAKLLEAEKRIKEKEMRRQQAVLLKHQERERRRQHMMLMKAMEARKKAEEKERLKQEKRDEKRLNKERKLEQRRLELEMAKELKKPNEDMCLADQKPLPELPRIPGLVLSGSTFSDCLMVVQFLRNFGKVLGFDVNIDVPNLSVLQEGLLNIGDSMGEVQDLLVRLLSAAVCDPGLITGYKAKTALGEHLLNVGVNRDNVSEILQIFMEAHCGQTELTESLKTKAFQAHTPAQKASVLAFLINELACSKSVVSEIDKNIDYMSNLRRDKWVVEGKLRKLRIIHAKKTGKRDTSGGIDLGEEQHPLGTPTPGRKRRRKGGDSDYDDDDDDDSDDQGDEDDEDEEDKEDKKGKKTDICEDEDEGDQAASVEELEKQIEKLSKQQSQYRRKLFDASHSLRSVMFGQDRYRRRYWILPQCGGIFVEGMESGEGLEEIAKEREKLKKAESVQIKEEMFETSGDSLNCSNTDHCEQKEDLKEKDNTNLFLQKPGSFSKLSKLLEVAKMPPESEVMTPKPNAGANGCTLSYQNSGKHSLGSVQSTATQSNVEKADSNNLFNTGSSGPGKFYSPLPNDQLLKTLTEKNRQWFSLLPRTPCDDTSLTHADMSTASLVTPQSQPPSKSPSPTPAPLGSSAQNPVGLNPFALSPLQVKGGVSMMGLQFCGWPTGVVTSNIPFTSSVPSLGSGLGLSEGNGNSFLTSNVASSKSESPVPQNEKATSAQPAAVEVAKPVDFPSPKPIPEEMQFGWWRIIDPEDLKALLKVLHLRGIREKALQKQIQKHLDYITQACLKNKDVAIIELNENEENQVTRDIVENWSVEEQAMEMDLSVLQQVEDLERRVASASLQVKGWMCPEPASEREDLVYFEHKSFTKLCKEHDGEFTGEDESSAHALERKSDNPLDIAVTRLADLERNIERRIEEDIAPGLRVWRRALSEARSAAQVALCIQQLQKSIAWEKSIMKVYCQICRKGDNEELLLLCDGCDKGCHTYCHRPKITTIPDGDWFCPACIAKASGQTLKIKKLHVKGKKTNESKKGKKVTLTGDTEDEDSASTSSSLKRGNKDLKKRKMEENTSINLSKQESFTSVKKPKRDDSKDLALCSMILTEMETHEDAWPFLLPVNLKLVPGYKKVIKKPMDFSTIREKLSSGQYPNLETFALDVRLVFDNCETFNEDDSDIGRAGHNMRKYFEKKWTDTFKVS
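Complex of BAZ2B and biotin-H3K14Ac (50 nM apiece) forms over 30 min at RT, then faces library compounds up to 110 uM for another 30 min; AlphaScreen beads added, 20 min dark incubation, luminescence read.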
HP1b binding inh – HTS for Inhibitors of HP1-beta Chromodomain Interactions with Methylated Histone Tails | Chromobox protein homolog 1 (Homo sapiens), P83916 | AlphaScreen HP1-beta / biotin-H3K9me3 peptide binding | Potency, µM (doses to about 114 µM), for inactives: top-dose activity change, negative = inhibition, usual class: inhibitors | 390,000 compounds, 0.56% hits | AID 540317, 2011; further: nearly all actives have a fitted effect of over 70% in size
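AlphaScreen: HP1-beta (50 nM) preformed 30 min with biotin-H3(1-18)K9me3 peptide (50 nM) in PBS pH 7.4, 0.01% Tween-20. Compound added for 30 min at RT, then streptavidin donor/nickel chelate acceptor beads (10 ug/mL) for 30 min.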
The depositor's hits bear a star; ? = inconclusive; nt = no result given; ! = not confirmed by another sample; [ ] = dose if it differs, or a comment. The call rests on the fitted dose curve; in most records, active means well fitted curve in the direction sought with a large enough effect; inconclusive means small, poorly fitted or top-dose-only effect, or another doubt; inactive means no such curve, though single readings can be large; an effect the other way counts as inactive or inconclusive. Potency means the concentration at half of the fitted maximal effect.

SMILES	JMJD2A Tudor inh	G9a block	GLS inh	L3MBTL1 block	BAZ2B inh	HP1b binding inh
Cc1ccc(N(Cc2ccccc2F)S(C)(=O)=O)cc1C	13.4%	44.7%	0.7%	nt	56.2µM*	33.2%
COc1ccccc1N1CCN(C(=S)Nc2ccc3nc(N4CCOCC4)cc(C)c3c2)CC1	?	56.2µM*	?	nt	nt	?
CCOC(=O)C1=C(C)N=C2SCCC(=O)N2C1c1ccc(OCc2ccccc2)c(OC)c1 (stereo not given)	-26.8%	-1.7%[59 µM]	-4.8%	nt	-19.4%	26.3%
O=C(CCNc1ccc(Cc2ccncc2)cc1)c1cccc([N+](=O)[O-])c1	44.7µM*	8.91µM*	-5.9%	-16.4%	25.1µM*	?
Cc1cc(-c2n[nH]c(=S)n2/N=C/c2cccc([N+](=O)[O-])c2)n[nH]1	7.94µM*	1.58µM*	0.0%	1.4%	-11.7%	?
Cc1ccc(OCC(=O)N(C)CC(=O)Nc2ccc(N3CCOCC3)cc2)cc1	-12.4%	4.5%[0.501 µM]	55.6%	0.4%	-7.6%	10.1%
CC1CC(C)(C)N2C(=O)C3(Nc4ccccc4S3)c3cccc1c32 (stereo not given)	50.1µM*	44.7µM*	14.4%	nt	50.1µM*	-1.5%
Cc1ccc(C(=O)CC(C(=O)O)c2cn(CCC#N)c3ccccc23)cc1 (stereo not given)	50.1µM*	?	20.6%	2.0%	2.6%	?
Cc1cc2c(s1)c1cnn(Cc3ccc4ccccc4c3)c(=O)c1n2C	-19.2%	nt	nt	nt	nt	nt
Cc1oc2c(cc(NS(=O)(=O)c3ccc4c5c(cccc35)C(=O)N4)c3ccccc32)c1C(=O)OC(C)C	-31.0%	20µM*	11.0%	-9.7%	-23.6%	-6.4%
Cn1c(CCc2ccccc2)n[nH]c1=S	28.2µM*	?	-8.4%	3.0%	3.6%	42.3%
CC(C(=O)O)n1cc(C#N)c(=O)[nH]c1=O (stereo not given)	-2.1%	nt	-33.1%	nt	nt	21.4%
COc1ccccc1CN(C)CC(=O)Nc1cccc2ccccc12	-4.9%	50.1µM*	0.0%	nt	1.6%	18.8%
NC(=O)C1CCN(c2ncnc3c2c(-c2ccccc2)cn3-c2ccccc2)CC1	?	50.1µM*	23.0%	nt	?	48.3%
CCCOc1ccc(/C=C/C(=O)Nc2sc(C)c(C)c2C(=O)OCC)cc1OC	79.4µM*	3.16µM*	-20.1%	nt	-9.2%	?
CCOC(=O)C(=NC(C)CC)NNc1cccc(C(F)(F)F)c1 (stereo not given)	-31.1%	?	-6.4%	-16.1%	?	8.7%
CCOc1ccc2nc(NC(=O)Cn3cnc4c3c(=O)n(C)c(=O)n4C)sc2c1	-27.6%	79.4µM*	-1.6%	20.6%	-6.9%	17.4%
CC1CCCC(C)N1CC(C)(C)NS(=O)(=O)c1ccc(Cl)cc1 (stereo not given)	24.2%	?	nt	nt	50.1µM*	21.4%
CCc1nnc(NS(=O)(=O)c2ccc(NC(=S)NC(=O)c3ccccc3)cc2)s1	?	?	0.7%	-4.1%	?	-6.2%
O=C(COc1ccc(Cl)cc1)NCC(c1ccco1)S(=O)(=O)c1ccc(Cl)cc1 (stereo not given)	-6.2%	4.2%[59 µM]	7.0%	nt	-4.6%	19.9%
Cc1cc(C)n2ncc(C(=O)Nc3ccc4c(c3)CCC4)c2n1	-8.5%	nt	nt	nt	nt	nt
O=C1/C(=C/c2cccc(O)c2)SC(=S)N1CC1CCCO1 (stereo not given)	-26.9%	-4.9%[12.7 µM]	1.7%	-7.8%	-4.9%	21.4%[57 µM]
CCc1nn2c(=O)cc(COC(=O)c3cccs3)nc2s1	-12.3%	4.2%[59 µM]	-6.8%	nt	-13.1%	60.8%
COc1ccc(CN2C(=O)N(c3cccc(C)c3)C(=O)C2CC(=O)Nc2ccc(F)cc2)cc1OC (stereo not given)	-7.9%	1.9%[59 µM]	-0.9%	nt	0.8%	30.6%
CCC(=O)N1CCc2cc(S(=O)(=O)NC(Cc3ccccc3)C(=O)Nc3ccc(Cl)cc3)ccc21 (stereo not given)	-3.7%	-5.1%[59 µM]	-4.2%	nt	nt	41.9%
SMILES	JMJD2A Tudor inh	G9a block	GLS inh	L3MBTL1 block	BAZ2B inh	HP1b binding inh
C=CCNC(=O)C1CC(=O)N(c2ccc(OCC(=O)Nc3ccc(Cl)cc3)cc2)C1 (stereo not given)	70.8µM*	11.1%	-7.7%	nt	2.7%	9.2%
CCOC(=O)CSc1nnc2n(Cc3ccccc3)c(=O)c3c4c(sc3n12)CCC4	-15.3%[11.4 µM]	39.8µM*	-2.0%	7.8%	1.5%	-26.0%
COc1ccc(N2CCN(S(=O)(=O)c3ccc(CC(C)C)cc3)CC2)cc1	-17.4%	-34.5%[59 µM]	0.6%	nt	-2.8%	19.0%
CC(=O)C1=C(C)NC(SCC(=O)c2ccc(Cl)cc2)=C(C#N)C1c1ccco1 (stereo not given)	-24.5%	?	0.1%	1.3%	-5.0%	30.5%
O=C(O)CCc1ccc(S(=O)(=O)Nc2cc(C(F)(F)F)ccc2N2CCCC2)cc1	?	28.2µM*	-7.1%	?	79.4µM*	1.7%
CC1=Nc2cc(C(=O)NCCc3ccc(Cl)cc3)ccc2Sc2ccc(C)cc21	-20.9%	-30.4%[59 µM]	4.6%	nt	-27.0%	7.9%
COc1ccccc1C(=O)Nc1nnc(SCc2cc(=O)c3cc(Cl)ccc3[nH]2)s1	-28.9%	-3.0%[59 µM]	3.6%	nt	-4.2%	8.3%[57 µM]
CCOc1ccc2c(c1)c(=O)c(C(=O)c1ccc(CC)cc1)cn2CC(=O)Nc1ccc2c(c1)OCCO2	-1.7%	9.8%[59 µM]	-3.3%	nt	-1.2%	57.0%
COCc1cc(C)nc2sc(C(=O)Nc3ccccc3O)c(N)c12	-3.8%	28.2%[59 µM]	3.2%	nt	3.9%	52.2%
COc1ccc(OC)c(C(=O)NC(CC(N)=O)c2ccc(NCc3ccc(F)c(F)c3)c([N+](=O)[O-])c2)c1 (stereo not given)	?	89.1µM*	2.8%	-12.0%	44.7µM*	-10.9%
O=C(NCCO)C(=O)NCC(c1ccc2c(c1)OCO2)N1CCOCC1 (stereo not given)	-4.2%	-0.7%[59 µM]	3.8%	nt	2.1%	26.6%[57 µM]
Cc1ccc(C)c(N2CCN(C(=O)c3cc(S(=O)(=O)N4CCCC4)c[nH]3)CC2)c1	-28.2%	-9.4%[59 µM]	3.5%	nt	?	0.4%
O=C(c1ccc(F)cc1)c1cn(Cc2ccccc2)c2cc3c(cc2c1=O)OCO3	-8.8%	2.8%[59 µM]	1.3%	nt	-26.3%	4.9%
COc1cccc(-n2c(Cc3cc(=O)[nH]c(=O)[nH]3)nnc2SCC(=O)NC2CCCCC2)c1	0.0%	?	-2.3%	-2.1%	5.3%	52.3%
COc1ccc(C2C3=C(CC(C)(C)CC3=O)Nc3c2c(=O)n(C)c(=O)n3C)cc1OC (stereo not given)	?	26.5%[12.7 µM]	12.6µM*	2.1%	-20.5%	-13.3%
OCC[C@@H]1C[C@H](O)[C@@H](O)[C@@]2(CCc3ccccc3O2)O1	-16.4%	79.4µM*	6.1%	-5.7%	-23.9%	55.8%
CC(CNCC1CCCO1)COc1cccc2ccccc12 (stereo not given)	1.78µM*	?	8.4%	1.1%	?	?
COc1ccc(/C=N/Nc2nc(-c3ccc(C)cc3)c(NC(C)=O)s2)cc1OC	-33.3%	nt	88.8%	-5.3%	?	?
